Screening data as filed in PubChem.
A selection: hits, their analogues and other compounds. The true share with any hit is near 10%.
SW480 rereplic: A quantitative high throughput screen for small molecules that induce DNA re-replication in SW480 colon adenocarcinoma cells; SW480 DNA re-replication, Hoechst DNA content imaging, 48 h; Potency, µM (series often up to 46.1 µM), for inactives: at the top dose re-replication activation, usual class: activators; 1.8% of 340,000 active; also: % of control where 0% means no effect; nearly all actives have a fitted effect of over 55% in size
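First, 250 cells per well were seeded. Next, compound or vehicle (23 nL) was pinned in, plates sat 48 hr at 37 C. Finally Hoechst was added for 40 min before fluorescence scanning.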
ELG1 DNA repair: qHTS screen for small molecules that inhibit ELG1-dependent DNA repair in human embryonic kidney (HEK293T) cells expressing luciferase-tagged ELG1; HEK293T ELG1-luciferase reporter, luminescence, 16 h; DNA damage induced by 5-fluorouridine; Potency, µM (doses to about 46.1 µM), for inactives: at the highest dose activity change, negative = inhibition, usual class: inhibitors; 2.3% of 330,000 active; also: % is scaled to controls: 0 for no effect and ±100 for the full control effect; nearly all actives have a fitted effect of over 55% in size
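Quantitative HTS, concentration-response format. 2,000 cells/well co-treated with 5-fluorouridine and compound, 16 hr in 5% CO2 at 37 °C; ONE-Glo luminescence read after 30 min.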
MCF10A rereplic: A quantitative high throughput screen for small molecules that induce DNA re-replication in MCF 10a normal breast cells. MCF 10A DNA re-replication, Hoechst nuclear intensity, 48 h. Potency, µM (highest dose often 46.1 µM), for inactives: at the highest dose activity, positive = re-replication, hits mostly activators. 2.9% of 350,000 active; also: % of control where 0% means no effect; nearly all actives have a fitted effect of over 50% in size
VP16 counter: VP16 counterscreen qHTS for inhibitors of ROR gamma transcriptional activity; 3.5% of 310,000 active; Potency, µM (highest dose often 53.6 µM), for the others: at the highest dose activity, negative = inhibition, hits mostly inhibitors; AID 2546, 2010; Drosophila S2 Gal4-VP16 UAS-luciferase, luminescence, 20 h;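 also: Gal4-VP16 expression switched on by copper sulfate through the metallothionein promoter; % is scaled to controls: 0 for no effect and ±100 for the full control effect; nearly all actives have a fitted effect of over 50% in size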
RORg inh: qHTS for inhibitors of ROR gamma transcriptional activity. Nuclear receptor ROR-gamma (Mus musculus), P51450. Potency, µM (titrated, usually from 53.6 µM), inactives show at the highest dose activity change, negative = inhibition, actives largely listed as inhibitors. 5.4% of 310,000 active. Drosophila S2 Gal4-RORgamma UAS-luciferase reporter, 20 h. AID 2551, 2010; also: % is scaled to controls: 0 for no effect and ±100 for the full control effect; nearly all actives have a fitted effect of over 60% in size
Target sequence (P51450 whole entry, looked up, the tested form may be a part): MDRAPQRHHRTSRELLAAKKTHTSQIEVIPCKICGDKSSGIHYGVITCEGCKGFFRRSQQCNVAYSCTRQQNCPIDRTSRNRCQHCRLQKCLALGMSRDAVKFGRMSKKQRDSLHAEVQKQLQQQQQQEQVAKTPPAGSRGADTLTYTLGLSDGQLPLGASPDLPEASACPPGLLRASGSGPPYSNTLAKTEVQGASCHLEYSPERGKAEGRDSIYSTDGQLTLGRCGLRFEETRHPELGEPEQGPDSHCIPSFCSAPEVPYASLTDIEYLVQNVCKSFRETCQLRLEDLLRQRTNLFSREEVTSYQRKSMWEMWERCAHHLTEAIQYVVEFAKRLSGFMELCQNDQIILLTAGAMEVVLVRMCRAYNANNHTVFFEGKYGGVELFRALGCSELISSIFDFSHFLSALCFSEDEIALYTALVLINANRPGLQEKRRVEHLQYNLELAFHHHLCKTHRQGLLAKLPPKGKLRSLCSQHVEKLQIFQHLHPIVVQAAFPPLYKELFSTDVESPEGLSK
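A Gal4/UAS one-hybrid system in insect cells: metallothionein-promoter Gal4–ROR gamma fusion plus Photinus luciferase reporter. Copper sulfate 700 uM final, 20 hr ambient incubation, luminescent detection after 10 min with reagent.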
* marks the source's active call; other numbers are inactive results; ? = inconclusive; nt = not tested or not shown; [ ] = remark or other dose. Calls follow the shape of the dose curve; as a rule, active = well fitted curve in the direction sought with a large enough effect; inconclusive = small, poorly fitted or top-dose-only effect, or another doubt; inactive = no such curve, though single readings can be large; an effect the other way counts as inactive or inconclusive. Potency is read from the fitted curve at half-maximal effect.

SMILES | SW480 rereplic | ELG1 DNA repair | MCF10A rereplic | VP16 counter | RORg inh
Cc1ccc(C(OCCN(C)C)c2cccc(C(F)(F)F)c2)cc1 (stereo unspecified) | 22.9% | 6.3% | 11.4% | -18.6% | 11.5%
O=C(c1cccc(F)c1)N1CCC2(CCCN(c3ccccc3)C2)CC1 | nt | nt | nt | 1.3% | 13.1%
CNC(=O)c1nc(C)n(-c2ccc(Cl)cc2Cl)n1 | -12.2% | 2.9% | -0.4% | 8.6% | 9.9%
N=C(N)c1ccc2cc(OC(=O)c3ccc(N=C(N)N)cc3)ccc2c1 | -10.3% | nt | -1.5% | -12.3% | 7.1%[10 µM]
Cc1ccc(S(=O)(=O)c2nc(S(C)(=O)=O)sc2N2CCC(C)CC2)cc1 | ? | 10.5% | ? | ? | -5.4%
S=C(NCCc1ccccc1)N1CCc2ccccc2C1 | -0.9% | 24.8% | -5.4% | ? | ?
O=C1C(=O)N(CCCn2ccnc2)C(c2ccccn2)/C1=C(/O)c1ccccc1 (stereo unspecified) | nt | 3.8% | nt | 1.4% | 3.3%
Cc1ccc(S(=O)(=O)N2CCCC2)cc1C(=O)NCCN1CCOCC1 | -5.7% | ? | 9.8% | 26.4% | 36.3%
COc1ccccc1NC(=O)CN(Cc1ccco1)C(=O)c1ccc(-n2nc(C)cc2C)cc1 | -12.0% | 23.1µM* | 2.2% | -11.6% | 43.5%
Cc1ccc(SCc2ccc(C(=O)Nc3cc([N+](=O)[O-])ccc3C)cc2)cc1 | ? | 0.6% | -7.1% | ? | 13.2%
CN(CC(=O)Nc1ccccc1)CC(=O)Nc1ccc(F)cc1 | -2.9% | 14.9% | -1.4% | 3.0% | 11.9%
COc1cccc(N2CCN(C(=S)Nc3ccc(F)cc3)CC2)c1 | -0.7% | 0.9% | -0.6% | -1.0% | -40.7%
COCCCNc1nc2c(-c3ccc(C)cc3)nnn2c2ccccc12 | 27.4% | 0.0% | ? | 6.9% | 7.1%
O=C(COc1ccc2ccccc2c1)Nc1ccc2c3c(cccc13)CC2 | -9.1% | 21.6% | 20.6µM* | ? | -29.5%
Cc1cc(O)ccc1Nc1nc2ccccc2nc1Nc1ccc(O)cc1C | ? | -22.5% | 18.4µM* | 7.2% | 29.5%
COc1ccc2c(c1)C(=O)[C@H](OC(=O)NS(=O)(=O)c1ccc(F)cc1)[C@@H](c1ccc(OC)c(Br)c1)O2 | nt | nt | nt | -13.4% | ?
CCNC(=O)COc1ccc(/C=C2\COc3ccccc3C2=O)cc1OC | ? | ? | ? | -70.4% | ?
CC(=O)c1ccc(-c2cccc(-c3nc4ccccn4c3NC3CCCCC3)c2)cc1 | ? | 3.55µM* | ? | nt | nt
S=c1[nH]nc(-c2cc3c(s2)-c2ccccc2CC3)o1 | 8.2µM* | ? | ? | 10µM* | 5.01µM*
Cc1ccc(NC(=O)c2ccc3nsnc3c2)c(C)c1 | ? | ? | ? | -4.8% | 15.9%
Cc1cc(C)cc(N=C2SC(CC(=O)Nc3ccccc3)C(=O)N2CCN2CCOCC2)c1 (stereo unspecified) | -8.0% | ? | -2.7% | -0.1% | -17.6%
OC(CNC1CCCCC1)COCCOc1ccc(Br)cc1 (stereo unspecified) | ? | -1.2% | 16.4µM* | -14.3% | -6.0%
CC(C)c1cc2c(c(O)c1O)[C@@]13CCCC(C)(C)C1CC2OC3=O (stereo partly specified) | ? | 9.6% | ? | ? | 14.1µM*
COc1ccc(CNC(=O)/C(C)=C\C(=O)O)cc1 | -3.7% | 10.9% | 2.4% | 10µM* | 5.62µM*
Cc1ccc(-c2cc(C(=O)N3CCN(C(=O)c4ccco4)CC3)[nH]n2)c(C)c1 | -20.3% | 10.0% | 10.7% | -10.3% | ?
SMILES | SW480 rereplic | ELG1 DNA repair | MCF10A rereplic | VP16 counter | RORg inh
CCN(CC)S(=O)(=O)c1cc(C(=O)OCC(=O)Nc2cccc(S(=O)(=O)N(C)C)c2)ccc1F | -2.9% | 19.6% | 11.9% | -3.4% | 8.8%
CCCNC(=S)Nc1ccc(Br)cc1 | -1.7% | ? | 13.5% | ? | 11.2µM*
O=C(O)COc1ccccc1/C=N/n1c(C2CCCCC2)n[nH]c1=S | -15.3% | 12.0% | 0.5% | -7.6% | -30.7%
CCOC(=O)c1ccc(NC(=O)c2nc[nH]c2C(=O)N2CCN(c3ccccc3)CC2)cc1 | -68.7%[9.22 µM] | 18.7% | 7.4% | ? | ?
Cc1ccc(-n2nc3cc(C)c(NC(=S)NC(=O)/C=C/c4ccco4)cc3n2)cc1 | 3.66µM* | ? | 5.1% | 5.01µM* | 2.24µM*
O=C(CN1CCN(c2ccc(O)cc2)CC1)Nc1ccc2c(c1)OCCCO2 | -8.8% | 18.3µM* | -3.0% | nt | nt
CCCCNC(=S)Nc1ccccc1F | 0.1% | -5.0% | -0.9% | ? | 11.2µM*
O=C(O)CCCN1C(=O)/C(=C\C(Cl)=C\c2ccccc2)SC1=S | 3.26µM* | -8.9% | ? | 1.58µM* | 1.26µM*
N#Cc1c(NC(=O)c2cccnc2)sc2c1CCC2 | 16.4µM* | ? | 5.8µM* | 7.4% | 2.7%
CCOC(=O)c1c(NC(=O)Cn2cnc([N+](=O)[O-])n2)sc(C)c1C | -1.9% | 2.2% | 11.8% | -13.0% | 9.5%
Cc1cccc(CNc2cc(-c3ccccc3C)ncn2)c1 | nt | nt | nt | 5.2% | 1.1%
N/C(=N\OC(=O)c1ccc(Br)o1)c1ccccn1 | 0.9% | ? | 0.4% | -2.3% | 11.2µM*
N#Cc1c(NC(=O)c2cnccn2)sc2c1CCCC2 | 5.8µM* | ? | ? | ? | ?
C/C(=N\NC(=O)C1COc2ccccc2O1)c1ccc(Cl)s1 (stereo unspecified) | -6.3% | 3.5% | 5.0% | 17.8µM* | 6.31µM*
CCc1cc2ccccc2nc1SCC(=O)Nc1cc(C)on1 | 1.7% | 3.7% | ? | -8.7% | -23.6%
O=Cc1cccc(Oc2ccc([N+](=O)[O-])cc2[N+](=O)[O-])c1 | 13.3% | -6.1% | ? | 3.2% | 14.1µM*
COc1ccc(Nc2ncc(C(=O)O)c3ccccc23)cc1 | -4.0% | 4.0% | -6.3% | 0.0% | 13.3%
Cc1cc(Br)ccc1SCC(=O)OCC(=O)Nc1ncc(C(F)(F)F)cc1Cl | 5.7% | -1.8% | 15.9% | -12.2% | -15.8%
Cc1c(C(=O)N/N=C/C(C)C)[nH]c2c([N+](=O)[O-])cccc12 | ? | -3.8% | 20.6µM* | -22.5% | 2.24µM*
COc1cc(OC)c(OC)cc1CN1CCSCC1 | 1.4% | 8.6% | ? | 0.2% | -42.4%
O=C(Cc1ccccc1)Nc1nc(=O)c2ccccc2s1 | -9.0% | ? | -9.4% | 4.47µM* | ?
